Among all 340,000 compounds or so, about 2,800 (0.82%) were called active.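 The calls were made as follows: active = B-score under library mean minus 4 SD, starting fluorescence ratio at most library mean plus 5 SD; inactive = the rest.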 For the sample, actives were picked, then their nearest neighbours and some compounds at random.

Sequence of Potassium channel subfamily K member 3 (Homo sapiens) (O14649 whole entry, looked up): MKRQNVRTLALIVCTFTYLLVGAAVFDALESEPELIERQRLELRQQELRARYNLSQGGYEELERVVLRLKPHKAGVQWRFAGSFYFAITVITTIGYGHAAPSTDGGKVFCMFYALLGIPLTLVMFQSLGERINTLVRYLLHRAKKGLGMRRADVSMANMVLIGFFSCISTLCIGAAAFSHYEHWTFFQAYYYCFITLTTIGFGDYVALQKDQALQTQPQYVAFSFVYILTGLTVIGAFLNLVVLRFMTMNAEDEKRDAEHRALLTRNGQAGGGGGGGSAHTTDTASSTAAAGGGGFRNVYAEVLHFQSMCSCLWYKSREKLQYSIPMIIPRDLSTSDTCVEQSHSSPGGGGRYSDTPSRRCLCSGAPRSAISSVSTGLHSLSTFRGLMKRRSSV

The assay addresses Potassium channel subfamily K member 3 (Homo sapiens) (UniProt O14649). The experiment in a line: human KCNK3 channel inhibitors, primary screen, CHO cells, FluxOR thallium flux, B-score (AID 602410).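 As to B-score: more negative B-score means stronger inhibition of thallium flux through KCNK3.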 The conditions noted are these: FluxOR fluorescence, at 10 µM; stronger effect = lower value.
As for `S=C(NCCc1ccccc1)N1CCn2cccc2C1c1ccncc1` (stereo unspecified), the B-score result was “inactive”.
In the case of `O=C(NCCCN1CCOCC1)c1cc2c(s1)CCC2` it was “inactive”.
Consider `O=C(COC(=O)CNS(=O)(=O)c1ccccc1)NC12CC3CC(CC(C3)C1)C2`, for which the B-score entry was “inactive”.
Take `CC(C)(C)Nc1nc(-c2ccccn2)nc2ccccc12`: the B-score result was “inactive”.
In the case of `C=CCN(N=Nc1cccc([N+](=O)[O-])c1)c1cccc([N+](=O)[O-])c1`, the B-score is -9.23 (active).
For `CCOc1ccc(CN(Cc2ccco2)S(=O)(=O)c2ccc(-n3cnnn3)c(OC)c2)cc1`, the B-score result was “inactive”.
Consider `Cc1cc(=O)oc2c(C)c(OC(C)C(=O)NC3CCN(Cc4ccccc4)CC3)ccc12` (stereo unspecified), for which the B-score entry was “inactive”.
In the case of `CC(=O)c1c(C)[nH]c(C(=O)Nc2cc(S(=O)(=O)N(C)C)ccc2C)c1C` it was “inactive”.
The result for `Cc1cc(O)c(NC(=O)c2ccc(C)c([N+](=O)[O-])c2)cc1C` reads “inactive”; that for `C=C1CCC(N(O)c2cc(C)on2)C(=C)CCC2C1CC2(C)C` (stereo unspecified), “inactive”; that for `c1ccc(CCn2nnnc2CN2CCN(C3CCCC3)CC2)cc1`, “inactive”.
Consider `COc1cc(/C=N/N2CCN(c3ccccc3)CC2)ccc1OC(C)=O`, for which the B-score result is “inactive”.
Consider `COC(=O)CCC(=O)N1CCCC(CO)(Cc2ccccc2)C1` (stereo unspecified), for which the B-score entry is “inactive”.
With `Cc1ccc(OCCC(=O)Nc2ccc(S(=O)(=O)Nc3nccs3)cc2)cc1`, the B-score entry was “inactive”.
In the case of `Cc1ccc(SCC(=O)Nc2nncs2)cc1` it was “inactive”.
As to `CN(CC(=O)Nc1ccc(F)cc1)CC(=O)Nc1ccc(Cl)c(S(=O)(=O)N2CCOCC2)c1`, the B-score entry was “inactive”.
In the case of `CCCCn1c(N)c(N(CCOC)C(=O)c2cccc(S(=O)(=O)N(C)c3ccccc3)c2)c(=O)[nH]c1=O`, the B-score result is “inactive”.
Take `CCN1CCN(CCNC(=O)c2ccc(/C=C3/Sc4ccccc4N(Cc4cccc(C)c4)C3=O)cc2)CC1`: the B-score is -11.5 (active).
Consider `COc1ccc(-c2nn(C)c(=O)c3ccccc23)cc1CNC(=O)C1CCCCC1`, for which the B-score result was “inactive”.
On to `Cc1cc(C)cc(NC(=O)C2CCCN(S(=O)(=O)c3ccc4[nH]c(=O)ccc4c3)C2)c1` (stereo unspecified), for which the B-score entry was “inactive”.
With `O=C(NCc1cn2ccsc2n1)Nc1cccc(Cl)c1`, the B-score result is “inactive”.
For the compound `COc1cc(C(=O)NCC(=O)NCCSc2ccc(Br)cc2)cc(OC)c1OC`, the B-score result was “inactive”.
In the case of `CC(=O)Nc1cccc(OCC(=O)/C=C2\N(C)c3ccccc3C2(C)C)c1`, the B-score is -8.91 (active).
As for `CS/C(=C\C(=O)c1ccco1)Nc1ccccc1Cl`, the B-score is -11.4 (active).
In the case of `c1ccc(-c2cc(N3CCCCC3)c3ccccc3n2)cc1`, the B-score entry is “inactive”.
Regarding `COc1c(N2CCN(C(=S)Nc3ccccc3F)C(C)C2)c(F)cc2c(=O)c(C(=O)O)cn(C3CC3)c12` (stereo unspecified), the B-score entry was “inactive”.
For the compound `CC(C)(C)N1CC(c2nc3ccccc3n2Cc2ccc(F)cc2)CC1=O` (stereo unspecified), the B-score entry was “inactive”.
`O=C(c1cc2ccccc2o1)N1CCN(c2cccc(C(F)(F)F)c2)CC1`: the B-score result is “inactive”.
In the case of `Cc1ccc(NC(=O)CCC(=O)N2CCC(c3ccccc3)=N2)cc1S(=O)(=O)N1CCCCC1`, the B-score result was “inactive”.
In the case of `O=C(O)/C=C\C(=O)Nc1ccc(OCc2ccccc2)cc1`, the B-score result was “inactive”.
With `COc1cccc(NC(=O)CN(C)C(=O)/C=C/c2cc(OC)ccc2OC)c1`, the B-score entry was “inactive”.
With `COc1ccc(-c2cc(C(=O)N3CCN(Cc4ccc5c(c4)OCO5)CC3)on2)cc1OC`, the B-score result was “inactive”.
Consider `Cc1ccc2nc(N3C(=O)C(O)=C(C(=O)c4ccco4)C3c3cccc(O)c3)sc2c1` (stereo unspecified), for which the B-score result is “inactive”.
With `COc1ccc(CN(C)C(=O)c2cc(-c3ccc(C)cc3C)nc3ccccc23)c(OC)c1OC`, the B-score was -12.7 (active).
Take `CCOC(=O)N1CCN(Cc2nc3cc(NC(=O)CC)ccc3n2CC)CC1`: the B-score result was “inactive”.
For the compound `CCCCC(=O)Nc1ccccc1N1CCN(c2ccc(F)cc2)CC1`, the B-score is -9.06 (active).
On to `O=c1c(-c2ccc3c(c2)OCCO3)c(C(F)(F)F)oc2cc(O)cc(O)c12`, for which the B-score entry was “inactive”.
Turning to `O=C(Nc1ccc(Cl)cn1)c1ccc2c(c1)OCCO2`, the B-score entry is “inactive”.
On to `Cc1ccc(CN(CC(=O)NCC2CCCO2)S(=O)(=O)c2ccc(C)cc2)cc1` (stereo unspecified), for which the B-score entry was “inactive”.
With `COC(=O)c1c(NC(=O)c2ccccc2F)sc2c1C(C(=O)OC)CC2` (stereo unspecified), the B-score entry was “inactive”.
`O=C(COC(=O)Cn1[nH]c(=O)c2ccccc2c1=O)Nc1ncc(Cl)cc1Cl`: the B-score entry is “inactive”.
Regarding `CCOc1ccc(-c2nc(N)ncc2-c2ccccc2OC)c(O)c1`, the B-score entry was “inactive”.
`O=C(CC(c1ccccc1)c1cc(Cl)ccc1O)NCCN1CCOCC1` (stereo unspecified): the B-score entry was “inactive”.
In the case of `CC(C)c1ccccc1OCC(O)CN(CC(O)COc1cccc2ccccc12)C(C)C` (stereo unspecified), the B-score was -9.21 (active).
As to `CN1CCN(CCCNC(=O)c2ccc(/C=C3\Oc4ccccc4N(Cc4ccc(Cl)cc4)C3=O)cc2)CC1`, the B-score entry was “inactive”.
Consider `COc1ccc(S(=O)(=O)c2c[nH]c(=S)[nH]c2=O)cc1Cl`, for which the B-score result is “inactive”.
The result for `CCN(CC(=O)NCc1ccc(F)cc1)S(=O)(=O)c1ccc(Cl)s1` reads “inactive”; that for `COC(=O)C1=C(C)N(C(C)c2ccccc2)C(=O)/C1=C\c1ccco1` (stereo unspecified), -9.57 (active).
Consider `COc1cc(NC(=O)COC(=O)c2cnc(C)cn2)c(C)cc1[N+](=O)[O-]`, for which the B-score result was “inactive”.
`CCn1nnnc1SCC(=O)c1ccc(C)cc1C`: the B-score entry was “inactive”.
`FC(F)(F)c1cccc(Cc2noc(CN3CCC(N4CCCCC4)CC3)n2)c1`: the B-score entry is “inactive”.
Turning to `O=C(Nc1ccccc1-c1ccccc1)c1cccs1`, the B-score entry is “inactive”.
The result for `COc1ccc(CNc2ncnc3ccccc23)cc1` reads “inactive”; that for `CC(=O)Nc1ccc(S(=O)(=O)N(CCc2ccccc2)CC(=O)N/N=C/c2ccc(C(=O)O)cc2)cc1`, “inactive”; that for `CCc1nc(SCC(=O)NNC(=O)c2ccc(C)cc2)c2ccccc2n1`, -8.73 (active).
For `COc1ccccc1CN1CCN(C(c2ccccc2)c2ccccc2)CC1`, the B-score result is “inactive”.
In the case of `CN(C)CCN(C(=O)C1CCCCC1)c1nc2cc3c(cc2s1)OCO3` it was “inactive”; in that of `COc1ccc(Cl)cc1NC(=O)NC(C)C(C)(C)C` (stereo unspecified), “inactive”; in that of `O=C(NNS(=O)(=O)c1ccccc1C(F)(F)F)c1cc2ncc(C(F)(F)F)cc2s1`, “inactive”.
As for `Cc1cc(C)c(C#N)c(SCc2ccccc2C(=O)O)n1`, the B-score entry was “inactive”.
In the case of `CN(c1ccccc1)S(=O)(=O)c1cccc(NC(=O)Cc2ccc(Cl)cc2)c1` it was -10.7 (active); in that of `COc1cc(C(=S)NCc2ccccc2)cc(Br)c1O`, “inactive”; in that of `Cc1nc(N)sc1N=Nc1c(C)n(C)n(-c2ccccc2)c1=O`, “inactive”.
In the case of `O=C(NCCc1csc(-c2ccccc2)n1)c1ccccc1F`, the B-score result is “inactive”.
As for `COc1ccc(N2CCN(C(=O)CNC(=O)c3ccc(Br)o3)CC2)cc1`, the B-score result was “inactive”.
On to `CCOc1ccc(CN(Cc2ccco2)C(c2cccs2)c2nnnn2C(C)(C)C)cc1` (stereo unspecified), for which the B-score was -10.5 (active).
Take `COc1ccc(N(CC(=O)Nc2cc(OC)ccc2OC)S(=O)(=O)c2c(C)noc2C)cc1`: the B-score result is “inactive”.
In the case of `CCCC(c1nnnn1C(C)(C)C)N1CCN(Cc2ccccc2)CC1` (stereo unspecified) it was “inactive”; in that of `c1n[nH]c(NCc2ccc3c(c2)OCO3)n1`, “inactive”.
As to `CCC(C)C(=O)Nc1ccccc1N1CCN(c2ccc(F)cc2)CC1` (stereo unspecified), the B-score entry was “inactive”.
As for `CN(CC(=O)Nc1ccc(S(=O)(=O)N2CCCC2)cc1)Cc1ccc(Cl)c(Cl)c1`, the B-score entry is “inactive”.
Consider `CCc1ccc2nc3sc(C(=O)Nc4nnc(CC)s4)c(N)c3cc2c1`, for which the B-score is -9.98 (active).
Consider `COCc1cc(C(C)=O)ccc1OC`, for which the B-score entry is “inactive”.
On to `Clc1cccc(-c2nc(NCC3CCCO3)c3ccccc3n2)c1` (stereo unspecified), for which the B-score was -10.2 (active).
With `CCn1cc(C(=O)N2CCN(Cc3ccc4c(c3)OCO4)CC2)c2cc(OC)c(OC)cc2c1=O`, the B-score result is “inactive”.
`COc1ccc(CC(=O)Nc2nc(-c3ccc(F)c(F)c3)cs2)cc1OC`: the B-score is -12.4 (active).
For `COc1ccc(Nc2ncnc3sc(-c4ccccc4)cc23)c(OC)c1`, the B-score is -12 (active).
In the case of `Cc1ccc(C(=O)N/C(=C\c2cn(S(=O)(=O)N(C)C)c3ccccc23)C(=O)N2CCCC2)cc1` it was “inactive”; in that of `Cc1ccc(NC(=O)COC(=O)C2CC2)cc1S(=O)(=O)N1CCOCC1`, “inactive”; in that of `O=C(Nc1cccnc1)c1cc([N+](=O)[O-])ccc1Cl`, “inactive”.
Regarding `CC(Sc1nnc(CNC(=O)c2ccccc2F)n1C)C(=O)Nc1nccs1` (stereo unspecified), the B-score entry is “inactive”.
Turning to `COc1ccc(N(Cc2ccccc2)S(=O)(=O)c2cccc(C(=O)O)c2)cc1`, the B-score result was “inactive”.
On to `COc1cccc(/C=N/Nc2cc(C)nc(-c3ccccc3O)n2)c1O`, for which the B-score is -11.6 (active).
`CCOC(=O)C1CCN(C(=O)C2CCN(S(=O)(=O)CC)CC2)CC1`: the B-score result was “inactive”.
With `COC(=O)c1cc(C)sc1NC(=O)CC1Nc2ccccc2NC1=O` (stereo unspecified), the B-score entry is “inactive”.
Consider `O=C(NC1Cc2ccccc2C1)c1cc(COc2cccc(C(F)(F)F)c2)on1`, for which the B-score entry is “inactive”.
Take `Cc1ccc(NC(=O)COC(=O)CNC(=O)c2ccc(Cl)cc2Cl)cc1S(=O)(=O)N1CCOCC1`: the B-score is -10.7 (active).
Regarding `CCN(CC)C(=O)CN(c1cccc(OC)c1)S(=O)(=O)c1ccc(C)cc1`, the B-score entry is “inactive”.
The result for `CCC1CCCCN1C(=S)NC(=O)c1ccco1` (stereo unspecified) reads “inactive”; that for `Cc1ccc(C)c(C(=O)COC(=O)Cn2[nH]c(=O)c3ccccc3c2=O)c1`, -9.1 (active); that for `CCc1ccc(N2CC(C(=O)N3CCCCCC3)CC2=O)cc1` (stereo unspecified), “inactive”.
For the compound `COc1ccc2c(c1)c(=Cc1ccc(N(C)C)cc1)c1cc(-c3ccccc3)[n+](C)n12`, the B-score is -15.6 (active).
In the case of `CC1CC(C)CN(c2ccc(S(=O)(=O)N3CCOCC3)cc2)C1` (stereo unspecified) it was “inactive”; in that of `CC(NC(=O)Cn1cc(C(F)(F)F)cc(Cl)c1=O)c1ccccc1` (stereo unspecified), “inactive”.
In the case of `Cc1ccc(F)c(NC(=O)CCOc2ccccc2C)c1` it was “inactive”; in that of `CC(=O)N1CC[n+]2c(-c3ccc([N+](=O)[O-])cc3)csc21`, “inactive”; in that of `CCOC(=O)c1cccc(NC(=O)CN(c2ccc(C)cc2)S(=O)(=O)c2c(C)noc2C)c1`, -8.84 (active).
In the case of `O=C(CC1CCCCC1)Nc1c2c(nn1-c1ccc(F)cc1)CS(=O)(=O)C2` it was “inactive”; in that of `O=C(NCCc1ccccc1)c1ccc2c(c1)N(Cc1ccccc1)CCS2`, -11.6 (active); in that of `O=C1CCCN2N=C(SCC(=O)Nc3ccc(Br)cc3)SC2=N1`, “inactive”.
Regarding `O=C(OCCOCn1cc(Br)c(=O)[nH]c1=O)c1ccccc1`, the B-score result is “inactive”.
With `O=C(Cc1ccc(S(=O)(=O)N2CCOCC2)s1)NCCC(c1ccccc1)c1ccccc1`, the B-score entry is “inactive”.
On to `CCC(=O)c1ccc(OC(=O)/C=C/c2cc(OC)c(OC)c(OC)c2)cc1`, for which the B-score result is “inactive”.
With `Cc1cccc(NC(=O)CN2CCCN(S(=O)(=O)c3ccc(Br)s3)CC2)c1`, the B-score was -11.4 (active).
For the compound `COc1ccc(CC(=O)NCc2nnc(SCC(=O)Nc3nccs3)n2C)cc1`, the B-score entry is “inactive”.
`COc1ccc(Nc2ncnc3sc(C)cc23)cc1`: the B-score entry was “inactive”.

These data come from PubChem BioAssay AID602410 (Johns Hopkins Ion Channel Center, 2012).
